Shown are actives, neighbours in structure and some others; about 10% of the full set was active somewhere.
CCT chaperon mod = modulators of cytosolic chaperonin (CCT/TRiC) activity; AID 651819; purified chaperonin ATPase assay, HTRF ADP detection, 30 min; activity change, % (concentration not given with the values), hits read low; 360,000 compounds, 0.3% hits; in the data active means activity change below about -30%
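Nucleotide hydrolysis assay: TRiC at 20–40 nM final (set by batch activity) with 10 uM ATP, 30 min at 37 °C, in presence of 76 uM compound. Detection by competitive ADP HTRF, 30 min ambient.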
Sfp inh = blocks B. subtilis Sfp PPTase activity; 310,000 compounds, 3.5% hits; Potency, µM, without a hit: largest response in the series, negative = inhibition, most hits filed as inhibitors; AID 1490; Biochemical Sfp PPTase activity, qHTS; Q9F4F7;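 further: the enzyme is Sfp with the accession as filed and its product quenches rhodamine fluorescence; potency means the concentration at half of the fitted maximal effect; 0% = enzyme reaction without inhibitor and -100% = no enzyme wells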
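Buffer: 50 mM Hepes-Na pH 7.6, 10 mM MgCl2, 0.01% Nonidet P-40, 0.01% BSA. Enzyme 15 nM, pre-exposed to compound 15 min; substrates then added and fluorescence change tracked over 30 min.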
PLK1 PBD block = inhibitors of human PLK1 polo-box domain binding; Plk1 PBD binding of FITC phosphopeptide, fluorescence polarization; Potency, µM, for the others: max response, negative = inhibition, actives largely listed as inhibitors; 360,000 compounds, 2.8% hits; further: potency means the concentration at half of the fitted maximal effect; series mostly up to about 57 µM; nearly all actives have a fitted effect of over 65% in size
VDR inh = inhibitors of human vitamin D receptor. 400,000 compounds, 0.93% hits. VDR-SRC2-3 peptide fluorescence polarization, 2 h. Potency, µM, for inactives: max response, negative = inhibition, most hits filed as inhibitors; further: potency means the concentration at half of the fitted maximal effect
Target sequence (P11473 whole entry, looked up): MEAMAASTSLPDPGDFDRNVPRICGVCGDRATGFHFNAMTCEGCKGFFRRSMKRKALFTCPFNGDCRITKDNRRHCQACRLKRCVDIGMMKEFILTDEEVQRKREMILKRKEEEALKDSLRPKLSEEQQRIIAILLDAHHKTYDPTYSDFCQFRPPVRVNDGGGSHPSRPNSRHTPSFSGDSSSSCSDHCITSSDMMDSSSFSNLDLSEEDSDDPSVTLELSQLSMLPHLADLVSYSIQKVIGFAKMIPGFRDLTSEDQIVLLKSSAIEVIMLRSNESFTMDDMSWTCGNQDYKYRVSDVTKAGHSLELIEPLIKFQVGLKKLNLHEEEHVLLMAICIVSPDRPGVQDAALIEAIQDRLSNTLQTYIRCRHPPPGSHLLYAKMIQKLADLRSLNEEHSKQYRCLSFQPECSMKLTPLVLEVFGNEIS
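VDR–SRC2-3 interaction, FP format. Cmpds 23 nl via pintool, brief spin, 2 h ambient incubation.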
MmCpn inh = inhibitors of Methanococcus maripaludis chaperonin TRiC (MmCpn). purified Mm-Cpn ATPase, ADP Transcreener TR-FRET. Potency, µM (highest dose often 76.9 µM), for the others: at the top dose activity, negative = inhibition, actives largely listed as inhibitors. 330,000 compounds, 0.031% hits. AID 504842; further: potency means the concentration at half of the fitted maximal effect; nearly all actives have a fitted effect of over 80% in size
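Inhibition of chaperonin ATP hydrolysis is measured as reduced ADP production, detected by competitive TR-FRET in which signal falls with ADP. Final enzyme 25 nM and ATP 10 uM, reacted 30 min at 37°C.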
G9a inh = inhibitors of human histone lysine methyltransferase G9a; AID 504332; 350,000 compounds, 8.8% hits; G9a H3K9 monomethylation, AlphaScreen, 2 h; Potency, µM (doses to about 102 µM), without a hit: top-dose activity, negative = inhibition, actives largely listed as inhibitors; further: potency means the concentration at half of the fitted maximal effect; nearly all actives have a fitted effect of over 75% in size
Target sequence (Q96KQ7 913-1193 limits assumed): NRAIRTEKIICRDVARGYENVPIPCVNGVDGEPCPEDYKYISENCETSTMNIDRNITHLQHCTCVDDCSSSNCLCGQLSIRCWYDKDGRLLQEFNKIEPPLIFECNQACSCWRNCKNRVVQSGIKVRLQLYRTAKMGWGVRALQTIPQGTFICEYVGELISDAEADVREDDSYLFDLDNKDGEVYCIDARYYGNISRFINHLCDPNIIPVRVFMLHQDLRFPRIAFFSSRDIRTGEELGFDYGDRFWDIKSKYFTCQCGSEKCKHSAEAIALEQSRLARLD
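Step 1: enzyme (final 20 nM) with compound, 15 min RT. Step 2: substrate peptide 500 nM and SAM 20 uM, 2 h RT. Step 3: anti-H3K9me1 antibody and AlphaScreen beads, 10 min, then plate read.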
* = called active by the depositor; ? = inconclusive; . = no result shown; ! = not active in a repeat; [ ] = dose if it differs, or a comment. Unless noted, the call rests on the fitted dose curve; in most records, active means well fitted curve in the direction sought with a large enough effect; inconclusive means small, poorly fitted or top-dose-only effect, or another doubt; inactive means no such curve, though single readings can be large; an effect the other way counts as inactive or inconclusive. Unless noted, on the % scale 0 is the no-effect control and ±100 the full control effect.

SMILES	CCT chaperon mod	Sfp inh	PLK1 PBD block	VDR inh	MmCpn inh	G9a inh
CCOC(=O)C1=NNC(C(=O)c2ccc(C)cc2)C1c1ccc(OC)cc1 (stereo not drawn)	2.7	6.5%	-4.3%	5.5%	-0.1%	50.1µM*
Cc1ccc(/C=N\NC(=O)Cc2cccn2C)o1	-1.4	39.8µM*	-9.7%	-25.9%	3.1%	28.2µM*
Cn1cc(C(=O)N2CCN(c3cccc(C(F)(F)F)c3)CC2)c2c3ccccc3n(C)c2c1=O	.	.	.	-6.4%	.	-33.1%[59 µM]
O=S(=O)(Nc1c(O)ccc2ccccc12)c1ccccc1	-0.7	.	23.8µM*	?	.	.
CN(CC(=O)Nc1ccccc1Cl)C(=O)CSc1nnc(N)s1	1.0	.	-1.6%	2.9%	-0.6%	-36.4%[12.7 µM]
Cc1ccc(N2C(=N)/C(=C3/Nc4ccccc4S3)C(c3ccccc3)C2=O)cc1 (stereo not drawn)	-0.3	-8.7%	?	-5.4%	0.4%	35.5µM*
CCN(CCCNC(=O)c1[nH]c(C)c(C(C)=O)c1C)c1ccccc1	-0.7	10.5%	0.5%	11.1%	0.5%	14.1µM*
CCCn1c(S(=O)(=O)O)nc2ccccc21	-3.4	-13.2%	-18.1%	-1.1%	0.0%	50.1µM*
CCCCCOC(=O)Cn1c(=O)oc2ccc(C)cc21	-1.8	-15.4%	-4.8%	-7.4%	1.6%	34.8%
CCN1CCN(C(=O)c2ccc(CNS(=O)(=O)c3cccc(OC)c3)cc2)CC1	1.1	9.2%	3.2%	-1.1%	0.7%	44.7µM*
COc1ccc(-n2nc(C(=O)Nc3cc(C)ccn3)c3c4ccccc4n(C)c3c2=O)cc1	.	.	.	-10.1%	.	?
COC(=O)c1sc(=S)n(-c2ccccc2OC)c1N	-4.0	12.0%	-1.7%	0.1%	-1.7%	35.5µM*
COc1ccc(CNC(=O)c2nn(C)c3c2CS(=O)(=O)c2ccccc2-3)cc1	-0.7	14.3%	1.8%	79.4µM*!	0.3%	17.2%
CCOC(=O)c1c(-c2ccccc2Cl)csc1NC(=O)c1cc(S(=O)(=O)N2CCOCC2)ccc1C	-0.1	?	10.6µM*	-13.4%	-25.3%	7.94µM*
Cc1ccc(/C=C/c2onc(C)c2S(=O)(=O)N2CCC(C(=O)NCc3ccc(C)o3)CC2)cc1	.	.	.	3.3%	.	0.8%[59 µM]
COc1cccc(NC(=O)CN(C)CC(=O)Nc2ccc(Cl)cc2[N+](=O)[O-])c1	-0.3	-34.1%	2.7%	-10.2%	-1.8%	39.8µM*
COc1cc(/C=C2/SC(=NCc3ccccc3)N(Cc3ccccc3)C2=O)ccc1O	2.5	6.3%	10.6%	14.9%	-0.8%	-0.2%[59 µM]
C[C@@H]1C[C@H]2[C@@H]3CCC4=CC(=O)C=C[C@]4(C)[C@@]3(F)C(O)C[C@]2(C)[C@@]1(O)C(=O)CO (stereo partly drawn)	.	.	.	-5.8%	.	.
CC(C)c1nc2ccc(C(=O)NCc3ccc(N(C)C)cc3)cc2o1	.	.	.	11.8%	.	15.8µM*
O=C(NCc1cccc(Br)c1)c1cnn(-c2ccc(F)cc2)c1-n1cccc1	.	.	.	3.7%	.	-0.3%[59 µM]
O=C(COc1ccccc1F)N1CCN(S(=O)(=O)/C=C/c2ccccc2)CC1	1.2	?	-1.0%	-6.4%	0.9%	44.7µM*
Cc1ccc(N(C(=O)Cn2nnc(-c3ccc(C)o3)n2)C(C(=O)NC2CCCC2)c2ccncc2)cc1 (stereo not drawn)	2.4	20.3%	3.8%	-2.8%	3.4%	11.2%
CC(=O)C1=C(C)NC(SCC(=O)c2ccccc2)=C(C#N)C1c1ccco1 (stereo not drawn)	.	56.2µM*	.	.	-11.9%	?
[O-]/[N+](=C/c1ccc(F)cc1)c1ccccc1	0.4	?	-21.5%	?	-2.8%	-22.2%[59 µM]
CCc1ccc(C2CC(=O)Oc3c2c(=O)n(C)c2ccccc32)cc1 (stereo not drawn)	.	.	.	5.9%	.	12.2%[59 µM]
SMILES	CCT chaperon mod	Sfp inh	PLK1 PBD block	VDR inh	MmCpn inh	G9a inh
O=C(CSc1nccn1Cc1ccccc1)Nc1ccc2c(c1)OCO2	.	.	.	-5.0%	.	-34.5%[59 µM]
Cn1nc(C(=O)NCc2ccc(Cl)cc2)c2c1-c1ccccc1SC2	.	.	.	10.5%	.	?
Cc1[nH]n(-c2ccccc2)c(=O)c1N=Nc1ccc(Cl)cc1	-0.3	?	-9.3%	-5.7%	1.7%	9.3%[0.501 µM]
S=c1[nH]nc(-c2ccccn2)n1/N=C/c1ccco1	-0.9	44.7µM*	-9.5%	-0.5%	1.1%	.
Cn1c2ccccc2c2c(C(=O)N3CCN(c4ccccc4)CC3)cn(C3CCCC3)c(=O)c21	-1.7	-4.1%	-9.1%	0.5%	-3.9%	50.1µM*
N/C(=N\N=C\c1ccc(Cl)cc1)N/N=C/c1ccc(Cl)cc1	.	79.4µM*	.	?	.	-39.6%[12.7 µM]
CCN(CC)CC#CCOC(=O)[C@@](O)(c1ccccc1)C1CCCCC1	.	12.1%	.	1.5%	.	-31.9%[12.7 µM]
Cc1nc(Nc2c(Cl)cccc2Cl)sc1C(=O)Nc1ccccc1	-1.2	14.0%	-12.6%	-7.8%	0.4%	50.1µM*
COc1ccc(-c2ccc(=O)n(CC(=O)Nc3ccccc3C(F)(F)F)n2)cc1	.	.	.	6.0%	.	-0.2%[59 µM]
Cc1ccc(-c2noc(C3CCCN(C(=O)C4CCCCC4)C3)n2)o1 (stereo not drawn)	-2.1	?	-9.7%	8.2%	-7.1%	11.2µM*
O=C(CCn1cccc1)Nc1ccc(F)cc1	-0.4	5.5%	4.2%	-0.5%	-9.3%	-3.8%
COCCC(=O)N1CCC(Oc2ccc(C(=O)N3CCCCCC3)cc2)CC1	-2.1	21.1%	10.6µM*	?	-0.9%	3.4%
C=CCN1CCN(C(c2ccc(OC)c(OC)c2)c2nnnn2C(C)(C)C)CC1 (stereo not drawn)	-0.4	79.4µM*	-3.7%	-13.5%	-0.9%	50.1µM*
COc1cccc([C@@H]2Oc3ccc(OC)cc3C[C@H]2OC(=O)N[C@H](C)C2CCCCC2)c1	.	-9.0%	.	1.1%	.	.
Clc1ccc(Cn2nnc(-c3ccccc3)n2)cc1	-2.7	4.2%	-18.7%	-3.1%	0.0%	109.4%[59 µM]
CCOc1ccc(-c2ccc(NS(=O)(=O)c3cc(C)c(C)cc3C)cc2)nn1	.	.	.	12.9%	.	-28.3%[59 µM]
O=C(NC(=S)N(Cc1ccccc1)c1ccccn1)C1CC1	0.4	-24.8%	21.2µM*	-18.9%	-0.2%	14.1µM*
S=C(NCc1ccccc1)Nc1cccc2cnccc12	0.9	56.2µM*	?	-23.3%	-1.4%	22.4µM*
Cc1ccc2c(C(=O)CCl)c(C)[nH]c2c1	0.4	17.4%	-21.1%	-2.5%	1.3%	4.1%[12.7 µM]
CCC(=O)Nc1ccc(Cl)c(NC(=S)NC(=O)COc2ccc(Cl)cc2)c1	-3.0	5.5%	-6.7%	-15.1%	-8.6%	21.3%[59 µM]
CN(C1CCCC1)C1CCN(C(=O)CNC(=O)/C=C/c2ccccc2)CC1	-1.7	7.7%	-8.1%	-2.5%	-0.6%	-11.0%[59 µM]
Cn1cccc1/C=C1/SC(=S)N(CC(=O)O)C1=O	-0.9	-8.1%	39.0%	-5.8%	-1.5%	50.1µM*

High-throughput results deposited in PubChem BioAssay by National Center for Advancing Translational Sciences (NCATS).
